Structures are written as SMILES. Inconclusive results are not listed. Unmarked numbers belong to inactive results. Activity calls are given as the source filed them. Calls follow the shape of the dose curve; as a rule, active = well fitted inhibition curve with a large enough effect in the repeat runs; inconclusive = weak or mixed curves; inactive = no such curve, though single readings can be large or run the other way.
% is scaled to controls: 0 for no effect and ±100 for the full control effect.

A short description of this experiment: qHTS assay to identify small molecule antagonists of the estrogen related receptor (ERR) signaling pathway from Tox21 library (AID 1224848). Also: nearly all actives have a fitted effect of over 50% in size. As to conditions: ERR reporter cell line, luciferase antagonist mode, 18 h; series mostly up to 92.4 µM; activity, negative = inhibition: at the top concentration. The text has this:
U.S. Tox21 Program National Center for Advancing Translational Sciences [NCATS] NIH Chemical Genomics Center [NCGC] U.S. Environmental Protection Agency [EPA] National Institutes of Environmental Health Sciences [NIEHS] National Toxicology Program [NTP] U.S. Food and Drug Administration [FDA] Tox21 Assay Overview: Estrogen related receptors (ERRs), the first orphan nuclear receptors discovered, play an important role in the control of cellular energy metabolism. ERRs are required for high-energy production in response to the environmental challenges. ERR-alpha was also identified as an adverse marker for breast cancer progression; ERR-alpha-positive tumors have a poor prognosis. To screen and to identify environmental compounds that perturb the ERR signaling pathways could provide valuable information for potential therapeutic or preventive measures in the treatment of metabolic disease. For identifying ERR antagonists, ERR cell line (provided by NTP) has been used to screen Tox21 10K library.
Tox21 Assay Protocol Summary: The ERR cells were dispensed at 2,000 cells/5 ul/well in 1536-well white plates using a Multidrop dispenser. After the assay plates were incubated at a 37 C/5% CO2 incubator for 6 hours, 23 nL of compounds dissolved in DMSO, positive and negative controls or DMSO only was transferred to the assay plate by a pin tool. The plates were incubated at 37 C for 18 hours. 4 ul/well of One-Glo reagent was added into the assay plates using a Flying Reagent Dispenser. After 30-minute incubation at room temperature, the luminescence intensity in the plates was measured using a ViewLux plate reader.
For the compound `CN(C)CCOC(=O)COc1ccc(Cl)cc1`, the call was inactive.

Consider `CCc1ccccc1CC`, for which the result was inactive.

Turning to `NCCCCCCN`, the compound was classed as inactive.

Regarding `OCc1ccccc1`, the compound was classed as inactive.

In the case of `O=S(=O)(O)c1ccccc1`, the result was inactive.

In the case of `O=C(O)Cn1c(=O)n(Cc2ccc(Br)cc2F)c(=O)c2ccc(Cl)cc21`, the result was inactive.

In the case of `COc1ccc(OC)cc1`, the call was inactive.

For the compound `O=C(O)c1ccc(C(=O)O)c(C(=O)O)c1`, the outcome was inactive.

Take `CC(=O)CCC=C(C)C`: the outcome was inactive.

With `Cc1ccc2ncccc2c1`, the compound was classed as inactive.

With `O=C(O)CCCCCCCCC(=O)O`, the result was inactive.

Regarding `CC(C)CC(=O)CC(C)CC(C)C` (centres undefined), the call was inactive.

For `O=C(O)c1cc2ccccc2cc1O`, the compound was classed as inactive.

As for `CC(C)(C#N)c1cc(Cn2cncn2)cc(C(C)(C)C#N)c1`, the compound was classed as inactive.

As to `Cc1ccc([N+](=O)[O-])cc1S(=O)(=O)O`, the compound was called inactive.

With `O=C1CCCC1`, the compound was classed as inactive.

Take `CC(=O)OC1CC(C)OC(C)O1` (centres undefined): the outcome was inactive.

With `CC1(C)NC(=O)NC1=O`, the outcome was inactive.

For `CC(CCl)OP(=O)(OC(C)CCl)OC(C)CCl` (centres undefined), the “activity, negative = inhibition” value is -10.8%.

With `CCCCCC(=O)O`, the outcome was inactive.

For the compound `O=C1C(c2[nH]c3ccccc3c2O)=Nc2ccccc21`, the compound was called inactive.

Turning to `CCCOC(=O)c1ccccc1`, the compound was called inactive.

Regarding `CCNc1cccc(C)c1`, the outcome was inactive.

Regarding `C=C(C)CNCC`, the compound was classed as inactive.

Regarding `N#Cc1ccccc1`, the outcome was inactive.

As to `COC(=O)c1cccnc1`, the outcome was inactive.

As to `Cc1ccc(S(=O)(=O)N=C=O)cc1`, the outcome was inactive.

Consider `CC(=O)OCc1ccco1`, for which the outcome was inactive.

For the compound `C=CC(=O)OCCC(=O)O`, the result was inactive.

For the compound `NCCNCCN`, the result was inactive.

On to `CCOCC(=O)O`, for which the compound was classed as inactive.

Consider `Cc1ccc(C(C)C)c(O)c1`, for which the outcome was inactive.

`CC(C)(Oc1ccc(CCNC(=O)c2ccc(Cl)cc2)cc1)C(=O)O`: the compound was called inactive.

As to `CC1(C)S[C@@H]2[C@H](NC(=O)COc3ccccc3)C(=O)N2[C@H]1C(=O)O`, the compound was classed as inactive.

Consider `O=S(=O)(O)c1ccc(N=Nc2c(O)ccc3cc(S(=O)(=O)O)ccc23)cc1`, for which the compound was classed as inactive.

In the case of `CC(=O)CC(C)(C)O`, the call was inactive.

Take `O=C1c2ccccc2CCc2ccccc21`: the compound was classed as inactive.

Take `CC(C)c1cccc(C(C)C)c1`: the compound was classed as inactive.

Regarding `CCO[Si](CCCN)(OCC)OCC`, the outcome was inactive.
